39 sequences from publication PMC5700166 can be followed below.

In the assay the target is T1, GST-Aq-NF-kB (Amphimedon queenslandica, UniProt A9Y5G7 2-389).
T1 sequence: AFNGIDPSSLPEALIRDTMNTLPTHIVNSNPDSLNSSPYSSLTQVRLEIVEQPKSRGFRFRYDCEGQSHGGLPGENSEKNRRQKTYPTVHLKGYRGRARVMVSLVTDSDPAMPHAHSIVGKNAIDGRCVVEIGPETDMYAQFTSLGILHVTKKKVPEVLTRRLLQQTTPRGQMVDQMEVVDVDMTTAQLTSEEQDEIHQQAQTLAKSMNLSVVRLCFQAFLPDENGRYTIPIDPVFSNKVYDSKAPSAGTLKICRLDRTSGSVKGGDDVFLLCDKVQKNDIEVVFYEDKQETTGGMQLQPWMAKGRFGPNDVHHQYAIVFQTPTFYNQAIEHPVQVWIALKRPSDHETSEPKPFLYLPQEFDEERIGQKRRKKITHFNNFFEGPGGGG
Nature of the assay: protein-binding microarray (PBM); PBM: ~300 nM protein, 6 mM HEPES pH 7.8, 80 mM KCl, 0.5 mM EDTA, 0.5 mM EGTA, 6% glycerol, 35 ng/ul poly-dIdC, 1% milk, 1 h, room temperature; Ap Aiptasia and Nv Nematostella (sea anemones) / Co Capsaspora / Aq Amphimedon (sponge) / Dm Drosophila / Hu human; RHD is the Rel homology domain; high values mean tight binding. To be noted: dsDNA, one strand shown.
Sequence “CCGATTAACATCAAGGGGGTAAATGATGTTAATCGGGTCTTGATTCGCTTGACGCTGCTG” registered a binding signal of 4.26 z-score.

Regarding “CCGATTAACATCAGGGAAAACGATGATGTTAATCGGGTCTTGATTCGCTTGACGCTGCTG”, the binding signal came to 2.74 z-score.

In turn, “CCGATTAACATCAATCTACCCCCTGATGTTAATCGGGTCTTGATTCGCTTGACGCTGCTG” came in with a binding signal of 3.68 z-score.

Regarding “CCGATTAACATCAATATAGTCCCTGATGTTAATCGGGTCTTGATTCGCTTGACGCTGCTG”, the binding signal was found to be 3.69 z-score.

For the sequence “CCGATTAACATCACTAAATTCCCTGATGTTAATCGGGTCTTGATTCGCTTGACGCTGCTG”, the binding signal was found to be 4.56 z-score.

The sequence “CCGATTAACATCAATTCCCAAGGTGATGTTAATCGGGTCTTGATTCGCTTGACGCTGCTG” displayed a binding signal of 1.55 z-score.

“CCGATTAACATCAGGGAAAACCATGATGTTAATCGGGTCTTGATTCGCTTGACGCTGCTG” registered a binding signal of 5.29 z-score.

In turn, “CCGATTAACATCAAGCAATTCCCTGATGTTAATCGGGTCTTGATTCGCTTGACGCTGCTG” came in with a binding signal of 3.57 z-score.

As to “CCGATTAACATCAGGGGATCTACTGATGTTAATCGGGTCTTGATTCGCTTGACGCTGCTG”, the binding signal came out at 5.74 z-score.

Consider “CCGATTAACATCAGGGAGCCCCCTGATGTTAATCGGGTCTTGATTCGCTTGACGCTGCTG”, for which the binding signal stood at 7.55 z-score.

Sequence “CCGATTAACATCAAAAAAACCCATGATGTTAATCGGGTCTTGATTCGCTTGACGCTGCTG” had a binding signal of 5.47 z-score.

Turning to “CCGATTAACATCAGGGAAAGAACTGATGTTAATCGGGTCTTGATTCGCTTGACGCTGCTG”, the binding signal stood at 4.9 z-score.

Consider “CCGATTAACATCAGGGATTTTCATGATGTTAATCGGGTCTTGATTCGCTTGACGCTGCTG”, for which the binding signal amounted to 5.16 z-score.

On to “CCGATTAACATCACTTTACCCCCTGATGTTAATCGGGTCTTGATTCGCTTGACGCTGCTG”, for which the binding signal was 3.05 z-score.

Consider “CCGATTAACATCAAGGGGGAGGGTGATGTTAATCGGGTCTTGATTCGCTTGACGCTGCTG”, for which the binding signal came out at 4.42 z-score.

“CCGATTAACATCAGGGAATCCACTGATGTTAATCGGGTCTTGATTCGCTTGACGCTGCTG” showed a binding signal of 5.29 z-score.

“CCGATTAACATCAACATGGGAATTGATGTTAATCGGGTCTTGATTCGCTTGACGCTGCTG”: the binding signal is 1.89 z-score.

The sequence “CCGATTAACATCAAGGGGGGTGGTGATGTTAATCGGGTCTTGATTCGCTTGACGCTGCTG” gave a binding signal of 4.15 z-score.

With “CCGATTAACATCATGGAGGGAGGTGATGTTAATCGGGTCTTGATTCGCTTGACGCTGCTG”, the binding signal was found to be 1.34 z-score.

On to “CCGATTAACATCAGGGGGTCTACTGATGTTAATCGGGTCTTGATTCGCTTGACGCTGCTG”, for which the binding signal turned out to be 4.4 z-score.

In turn, “CCGATTAACATCAGGCGATTCCCTGATGTTAATCGGGTCTTGATTCGCTTGACGCTGCTG” yielded a binding signal of 3.88 z-score.

“CCGATTAACATCACATTCTCCCCTGATGTTAATCGGGTCTTGATTCGCTTGACGCTGCTG” yielded a binding signal of 3.34 z-score.

The sequence “CCGATTAACATCAGGGGGGGTGATGATGTTAATCGGGTCTTGATTCGCTTGACGCTGCTG” registered a binding signal of 4.36 z-score.

Take “CCGATTAACATCAAGTATTCCCATGATGTTAATCGGGTCTTGATTCGCTTGACGCTGCTG”: the binding signal was 1.85 z-score.

With “CCGATTAACATCAGGGAAATATATGATGTTAATCGGGTCTTGATTCGCTTGACGCTGCTG”, the binding signal came to 6.09 z-score.

For “CCGATTAACATCAAAAATCACCCTGATGTTAATCGGGTCTTGATTCGCTTGACGCTGCTG”, the binding signal amounted to 3.84 z-score.

On to “CCGATTAACATCACCCAACCCCCTGATGTTAATCGGGTCTTGATTCGCTTGACGCTGCTG”, for which the binding signal is 3.45 z-score.

Turning to “CCGATTAACATCACGAAAATCCCTGATGTTAATCGGGTCTTGATTCGCTTGACGCTGCTG”, the binding signal was found to be 4.64 z-score.

In turn, “CCGATTAACATCACCTTCCCCCCTGATGTTAATCGGGTCTTGATTCGCTTGACGCTGCTG” came in with a binding signal of 4.32 z-score.

As for “CCGATTAACATCAGGGATTTCTATGATGTTAATCGGGTCTTGATTCGCTTGACGCTGCTG”, the binding signal worked out at 4 z-score.

As to “CCGATTAACATCACAGGGAAAAATGATGTTAATCGGGTCTTGATTCGCTTGACGCTGCTG”, the binding signal is 3.9 z-score.

The sequence “CCGATTAACATCAGGGTAAAACCTGATGTTAATCGGGTCTTGATTCGCTTGACGCTGCTG” gave a binding signal of 6.02 z-score.

For “CCGATTAACATCAACATGGGAAATGATGTTAATCGGGTCTTGATTCGCTTGACGCTGCTG”, the binding signal was found to be 1.66 z-score.

Sequence “CCGATTAACATCAGGAATACCCCTGATGTTAATCGGGTCTTGATTCGCTTGACGCTGCTG” yielded a binding signal of 6.92 z-score.

For the sequence “CCGATTAACATCAGGGGTTACACTGATGTTAATCGGGTCTTGATTCGCTTGACGCTGCTG”, the binding signal was determined as 2.36 z-score.

With “CCGATTAACATCAGGGAATATTATGATGTTAATCGGGTCTTGATTCGCTTGACGCTGCTG”, the binding signal was determined as 5.75 z-score.

In the case of “CCGATTAACATCAGGGGGTGTACTGATGTTAATCGGGTCTTGATTCGCTTGACGCTGCTG”, the binding signal was determined as 4.78 z-score.

With “CCGATTAACATCAGGGAACTTTATGATGTTAATCGGGTCTTGATTCGCTTGACGCTGCTG”, the binding signal worked out at 5.17 z-score.

Sequence “CCGATTAACATCAGACCTCCCCCTGATGTTAATCGGGTCTTGATTCGCTTGACGCTGCTG” returned a binding signal of 4.44 z-score.
